Experiment: MRP1 drug-resistance reversers in H69AR cells – cell-based, doxorubicin co-treatment, pilot screen (AID 601)
Conditions: H69AR cells + 2 uM doxorubicin, CellTiter-Glo, 72 h; measured here: viability with 2 uM doxorubicin; at 10 µM; stronger effect = lower value

SMILES	viability
O=C(NCCO)c1scc2c1OCCO2	102%
CN(c1ccccc1)S(=O)(=O)c1ccc(C(=O)OCC(=O)NCc2ccco2)cc1	84.8%
Clc1ccc(SCCn2ccnc2)cc1	84.3%
CC(C)(CO)NC(=O)CCCOc1ccc(Cl)cc1Cl	79.2%
Cc1ccccc1NC(=O)CSc1nc(N)c(C#N)c(-c2cccs2)c1C#N	27.1%
CCN(CC)C(=O)CSc1nc2ccc(NC(=O)CSc3nccn3C)cc2s1	84.8%
Cc1cc(Oc2ccccc2)nc(-c2ccccc2)n1	91.2%
COc1ccc(S(=O)(=O)CCC(=O)O)cc1	95.7%
O=C(Nc1ccc(OC(=O)c2ccco2)cc1)c1ccco1	95.7%
CCCc1nnc(SCC(=O)N2CCOCC2)n1Cc1ccco1	81.6%
Cc1ccc(S(=O)(=O)N2CCC(C(=O)N3CCC[C@H]3C(=O)NCc3ccccc3)CC2)cc1	96.2%
C=C(C)Cn1c(N2CCN(CC)CC2)nc2c1c(=O)[nH]c(=O)n2C	87.5%
Cc1cc2oc(=O)cc(CN3CCN(Cc4ccc5c(c4)OCO5)CC3)c2cc1C	80%
Cn1c(=O)c(C(=O)Nc2cccnc2)c(O)c2ccccc21	98.2%
C=Cn1c(C(=O)O)cc(CC)c1-c1ccccc1	104%
COc1ccccc1N1C(=O)CC(Sc2nc(C)cc(C)n2)C1=O (stereo not given)	92.7%
COc1cccc(NC(=O)NC2(C(F)(F)F)Oc3ccccc3O2)c1	48.1%
CCOC(=O)Nc1ccc2c(c1)N(C(=O)CN(CC)CC)c1ccccc1C=C2	82.8%
O=C1C(Cl)=C(N2CCOCC2)C(=O)N1CCc1ccccc1	71.3%
CCN(CCCNC(=O)CCNC(=O)Cn1ccc2ccccc2c1=O)c1ccccc1	86.5%

SMILES	viability
O=C(Nc1cccc2ccccc12)N1CCOCC1	98.9%
O=C1C(Cl)=C(N2CCCCC2)C(=O)N1c1ccccc1Cl	80.4%
CCC1(c2ccc(F)cc2)NC(=O)N(CC(=O)c2ccc[nH]2)C1=O (stereo not given)	86.9%
Nn1c(SCC(=O)Nc2ccc(F)cc2)nnc1-c1cccnc1	95.5%
CC1=C(C(N)=O)C(c2cccnc2)n2nc(SCc3ccccc3Cl)nc2N1 (stereo not given)	84%
COc1cc2c(cc1OC)C(c1cccnc1)CC(=O)N2 (stereo not given)	88.7%
CC(=O)c1cccc(NC(=O)c2ccc(NS(C)(=O)=O)cc2)c1	85%
CCC(C)(C)n1nnnc1C(c1ccc(OC)c(OC)c1)N1CCN(c2ccc(F)cc2)CC1 (stereo not given)	54.5%
Cc1cccc(C)c1NC(=O)CS(=O)CC(=O)NC1CCCc2ccccc21 (stereo not given)	92.3%
COc1ccccc1-c1cn[nH]c(=S)n1	92.9%
COc1ccc(S(=O)(=O)N2CCOCC2)cc1C(=O)Nc1cc(C)on1	85.8%
Cc1cc(C(=O)OCCO)c(C#N)c(N)n1	97.6%
CCOC(=O)c1nnc(-c2ccccc2)o1	79%
COCC(=O)Nc1sc2c(c1C(=O)OC)C(C(=O)OC)CC2 (stereo not given)	88.6%
Cc1oc(-c2ccc(Cl)cc2)nc1CS(=O)CC(=O)NCCCN(C)C1CCCCC1 (stereo not given)	76.3%
Cn1c(=O)c(-c2ccccc2)nn2c3ccccc3nc12	91.6%
CCN1CCN(c2ncnc3c2oc2nc(C)c4c(c23)CC(C)(C)OC4)CC1	98.1%
CCn1c(=O)cc(SCC(=O)Nc2cccnc2)c2ccccc21	89.3%
COCCCNS(=O)(=O)c1ccc2c(c1)CCN2C(C)=O	105%
CCN(CC)S(=O)(=O)c1ccc(Cl)c(C(=O)OC)c1	91%

Source: PubChem BioAssay
